# In PubChem BioAssay (EPA / NIEHS):
# The source made the active and inactive calls. Rule for the calls: active = hit-call score of the fitted dose curve at least 0.9, where 1 is the maximum; inactive = score below 0.9.
# What was measured:
# [1] = CCTE_Harrill_HTTr_Viability_MCF7: CCTE's 6-hour Cell Viability Assessment for the High-Throughput Transcriptomics (HTTr) Platform, in MCF-7 cells cultured in DMEM + 10% fetal bovine serum, Harrill Lab (AID 2284010)
# Summary of the method: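 Eight-point concentration series, six-hour exposure. Propidium iodide exclusion imaged to assess membrane integrity as a cytotoxicity readout; bidirectional fitting was done with DMSO as negative control and activity baseline.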
# [2] = CCTE_Harrill_HTTr_Apoptosis_MCF7: CCTE's 6-hour Apoptosis Assessment for the High-Throughput Transcriptomics (HTTr) Platform, in MCF-7 cells cultured in DMEM + 10% fetal bovine serum, Harrill Lab (AID 2284011)
# Summary of the method: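 MCF-7 (DMEM + 10% FBS), 384-well; 8-pt dilution series, 6 h chemical exposure; caspase-3/7 activation via CellEvent Caspase 3/7 Green, HCI; bidirectional fit vs DMSO.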
# [3] = CCTE_Shafer_MEA_acute_spike_number: CCTE's Neural Acute Assay for Total Number of Spikes, Shafer Lab (AID 2284008);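 for AC50: curve fitted for decrease in spike count so AC50 reflects inhibitors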
# Summary of the method: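 Read-out is the total spike count over 40 min, expressed as percent change from each well's own pre-treatment baseline and fitted in the loss direction against DMSO. Rat cortical neurons were exposed at 0.03-40 uM on DIV 13 or 15.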
# [4] = CCTE_Shafer_MEA_acute_firing_rate_mean: CCTE's Neural Acute Assay for Mean Firing Rate, Shafer Lab (AID 2284009);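 note: analyzed for loss of signal so actives lower firing rate relative to DMSO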
# Summary of the method: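 Rat cortical neuron cultures matured to DIV 13 or 15, equilibrated 20 min at 37 C, then recorded 40 min for baseline. Compound (0.03-40 uM) added and a further 40 min recorded; percent change in mean firing rate calculated per well.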
smiles,measurement,setting,value
O=c1ccc2ccccc2o1,outcome,[1],inactive
same,outcome,[2],inactive
O=C(OCCCCCCOC(=O)c1ccccc1)c1ccccc1,outcome,[1],inactive
same,outcome,[2],inactive
c1ccc(C[n+]2cccc3ccccc32)cc1,outcome,[1],inactive
same,outcome,[2],inactive
O=CCCCC=O,outcome,[1],inactive
same,outcome,[2],inactive
Cc1oc2c(NC(=O)c3c(Cl)cccc3Cl)cccc2c1C(C)(C)O,outcome,[1],inactive
same,outcome,[2],inactive
CC(C)(C)c1cc(/C=C2\SC(N)=NC2=O)cc(C(C)(C)C)c1O,AC50,[3],14.7 µM (active)
same,AC50,[4],14.8 µM (active)
same,outcome,[1],inactive
same,outcome,[2],inactive
CO[C@H]1/C=C/O[C@@]2(C)Oc3c(C)c(O)c4c(O)c(c(/C=N/N5CCN(C)CC5)c(O)c4c3C2=O)NC(=O)/C(C)=C\C=C\[C@H](C)[C@H](O)[C@@H](C)[C@@H](O)[C@@H](C)[C@H](OC(C)=O)[C@@H]1C,outcome,[3],inactive
same,outcome,[4],inactive
same,outcome,[1],inactive
same,outcome,[2],inactive
